# SKN-1 block – blocks SKN-1 activity in C. elegans; 360,000 tested, 0.49% active; inhibition, % at 21.8 µM; C. elegans VP596 Pgst-4::GFP/RFP ratio, acrylamide-induced, 24 h;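 active = interference check ratio from 0.5 to 1.5 plus GFP to RFP signal ratio inhibition reaching or exceeding a fixed threshold, cut at about 30% in these data, passing the limit was not always enough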
# CRFR2-BP antag – antagonists of CRF-binding protein/CRF-R2 receptor complex; 350,000 tested, 0.59% active; AID 588475; inhibition, % at 11.8 µM; HEK293 CRF-R2/CRF-BP, CRF-induced calcium fluorescence;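 active = inhibition of the ligand-induced calcium signal above about 50% at the single tested concentration, limit read from the data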
# H9c2 TAG inh – triacylglycerol accumulation inhibition; H9c2 cells, Nile Red lipid (TAG) fluorescence; cells loaded with 200 µM oleic acid; inhibition, % at 12.5 µM; 230,000 tested, 0.66% active;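 active = pattern-corrected inhibition of lipid staining of at least 50% with the nuclear-stain viability signal not falling by more than 50%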;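 note: 0% = DMSO wells and 100% = triacsin C control wells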
# H9c2 protect – protects H9c2 cardiomyocytes from peroxide injury; H2O2 injury protection, ATPLite, 2 h; 360,000 tested, 0.63% active; AID 588492; protection from H2O2 cell death, % at 20 µM;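 active = compounds giving at least 50% protection of heart cells from peroxide-induced death in the single-dose screen, raw or plate-pattern-corrected value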;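 note: 0% = DMSO wells with peroxide and 100% = DMSO wells without peroxide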
# iPSC survival up – increases survival of single human iPS cells; hiPSC single-cell survival, ATPlite luminescence; 100% = ROCK inhibitor wells, 0% = DMSO; survival enhancement, % at 20 µM; 360,000 tested, 0.044% active; AID 602274; in the data active = survival enhancement above about 18%;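 note: cells exposed to compounds for 16 hours before the ATP read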
# CRFR2-BP ag – agonists of human CRF-binding protein/CRF-R2 receptor complex | HEK293 CRF-R2/CRF-BP, calcium dye fluorescence (FLIPR); percent of saturating CRF peptide response | 350,000 tested, 0.46% active | activation, % at 13.2 µM;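 active = activation of at least 50%, plus an integration ratio under a set limit after plate pattern correction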;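 note: plate controls were neutral control wells without compound for no effect and CRF at EC100 for full effect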
# * marks the source's active call; other numbers are inactive results; x = no result given. In the library only some 2.5% were active in any assay of this set; here they are far more common.
SMILES,SKN-1 block,CRFR2-BP antag,H9c2 TAG inh,H9c2 protect,iPSC survival up,CRFR2-BP ag
CC1=CC(=O)C=CC1=Nc1ccc(N(C)C)cc1,23,x,x,-13,1,x
C=CCN1C(=O)/C(=C2/Sc3ccccc3N2C)SC1=Nc1c(C)n[nH]c1C,-18,3,x,2,0,-1
CC(C)(C)NC(=S)NC1CC1,1,8,10,-3,0,-2
Cc1ccc(CN2CCN(/N=C/c3ccc(C(=O)O)cc3)CC2)cc1,-6,-1,x,3,0,0
Cc1ccc2oc(=O)c(/C=C(\O)c3ccco3)nc2c1,-10,-54,9,3,-1,147*
N=C1/C(=C\c2coc3ccc(O)cc3c2=O)C(=O)N=C2SC=CN12,5,-88,7,-2,0,152*
Cc1ccc(NC(=O)C2COc3ccccc3O2)cc1 (stereo not drawn),2,13,-8,-6,0,-2
O=C(Nc1nc2ccc(S(=O)(=O)N3CCCC3)cc2s1)c1ccccn1,14,65*,-2,33,-1,3
COc1cccc(C2CC(c3cccs3)=NN2C(=S)Nc2ccccc2)c1OC (stereo not drawn),14,81*,17,2,0,3
Cc1ccc(S(=O)(=O)NCc2ccc3c(c2)cc(C)n3C)cc1,50,10,-4,0,0,2
O=C(NCCC1=CCCCC1)NC1CCCCC1,55*,2,-12,-4,-2,0
COc1cc(C)ccc1OCc1cc(C(=O)NCCN2CCOCC2)no1,4,32,-3,0,-1,-10
CC(=O)Nc1ccc(Nc2nc(-c3sc(NC(C)=O)nc3C)cs2)cc1,4,12,29,57*,-1,1
CCCCn1c(N)c(N(CCOC)C(=O)c2c(CC)noc2C)c(=O)[nH]c1=O,1,-6,6,2,-1,0
COc1ccccc1NC(=O)CN1CCN(C2c3ccccc3-c3ccccc32)CC1,37*,10,-5,-15,10,-1
COC(=O)/C=C1/S/C(=N/NC(=O)c2ccc(Cl)cc2Cl)NC1=O,-1,51*,7,8,0,-2
COc1ccc(OCCNC(=O)c2ccc3nc(C)c(N(C)Cc4ccc(NC(C)=O)cc4)n3c2)cc1,17,x,-8,-8,1,x
Oc1c(Br)cc(Br)cc1C=NCc1ccc(F)cc1,0,8,-2,60*,-1,14
c1ccc(-c2nnc(-c3ccccn3)c(-c3ccccn3)n2)nc1,11,-3,-2,-1,0,1
CCOC(=O)[C@]12CCC=C1N(Cc1ccc3c(c1)OCO3)C(=O)[C@H](CC(=O)N1CCC(c3ccccc3)CC1)C2,-4,x,x,x,0,x
COc1cc(C(=O)NC2CC(C)CC(C)(C)C2)cc(OC)c1OC (stereo not drawn),21,-12,-8,3,-2,-3
CN(CC(=O)Nc1ccc(Cl)cc1)C(=O)C1=COCCO1,17,-2,13,2,2,0
CCCCOc1ccccc1C1C(C(=O)OC)=CN(CC)C=C1C(=O)OC,-8,59*,x,10,-1,0
N#Cc1c2ccc(O)cc2n2ccccc12,5,-71,6,69*,-2,73*
CC(CCc1ccccc1)NC(=O)C(=O)c1c[nH]c2ccccc12 (stereo not drawn),7,4,x,-4,0,10
SMILES,SKN-1 block,CRFR2-BP antag,H9c2 TAG inh,H9c2 protect,iPSC survival up,CRFR2-BP ag
O=C(c1ccc2c(c1)OCO2)C1CCCN(Cc2cc(F)ccc2-n2cccn2)C1 (stereo not drawn),16,-50,-7,-3,0,56*
Fc1cccc(F)c1/C=C/c1ccc2ccccc2n1,51*,9,x,-19,-3,-1
COc1ccc(N2CCN(C(=O)c3csc4ccccc34)CC2)cc1,-32,119*,x,-6,4,-3
Cc1ccsc1C(=O)OCC(=O)Nc1sccc1C(N)=O,-6,-13,-27,-1,20*,-2
N#Cc1cccc(NC(=O)c2cc(C3CCCCN3S(=O)(=O)c3ccccc3)on2)c1 (stereo not drawn),15,x,91,0,-2,x
CC(C)C1C(=O)N(Cc2cn(CCC3OCCO3)nn2)CCS(=O)(=O)N1Cc1ccc(-c2ccccc2Cl)cc1 (stereo not drawn),8,x,x,-3,-1,x
COc1ccc(C(CC(=O)N2CCN(c3ccccc3)CC2)c2c(OC)cc(OC)c3ccc(=O)oc23)cc1 (stereo not drawn),10,19,-13,51*,2,2
O=C(NCc1cc(C(F)(F)F)cc(C(F)(F)F)c1)c1cc(-c2cc(F)ccc2OCC2CCCO2)n[nH]1 (stereo not drawn),14,x,-2,1,5,x
CCCCC(C(=O)O)C(C)CC(=O)Nc1nncs1 (stereo not drawn),-1,77*,4,-2,0,3
Oc1ccc(-c2nc3ccc4ccccc4c3c3c2CCC3)cc1O,3,-49,x,88*,-1,2
O=C1c2ccccc2C(=O)N1CCSc1nc2ccccc2c(=O)n1CCCN1CCOCC1,5,-6,-13,22,3,-1
N#C/C(=C\c1ccc(O)c(O)c1)C(=O)Nc1ccccc1,17,-41,-12,55*,-5,6
Clc1ccc(OCCCCCN2CCOCC2)cc1,39*,-4,x,-2,-1,4
Clc1ccc(Cn2cc(Br)cn2)cc1Cl,47*,9,x,-4,-1,-1
COc1cccc(C(=O)Nc2nnc(-c3ccc(Cl)cc3)o2)c1,14,-3,-6,67*,0,4
COc1ccc(NC(=O)CC2C(=O)Nc3ccccc3N2CC(=O)N2CCCC2)cc1 (stereo not drawn),2,-3,-6,-3,0,0
CC1COCC(C)N1C(=O)c1cccnc1 (stereo not drawn),1,4,-8,2,2,1
O=C1c2ccccc2NC(c2ccc3c(c2)OCO3)N1O (stereo not drawn),21,47,-12,30,-1,-3
C/C(N)=C(/C#N)C(=O)CSc1nnc(Nc2ccccc2)s1,1,-9,23,57*,0,0
CC(C)NC(=O)C1C(c2ccc(C(F)(F)F)cc2)=Nc2ccccc2N1C(=O)c1cccc(C(F)(F)F)c1 (stereo not drawn),4,x,x,x,x,x
CC(C)NC(=S)NC(=O)c1ccc(-c2ccccc2)cc1,12,-172,x,-14,-1,72*
CC1(C)c2[nH]c3ccccc3c2C[C@H]2C(=O)N(Cc3ccccc3)C(=O)N21,-8,60*,-9,-3,4,0
